The values that follow come from ChEMBL document CHEMBL2218924, “A broad activity screen in support of a chemogenomic map for kinase signalling research and drug discovery” (Biochem J, 2013).

Each structure is given as a SMILES string.

This assay deals with T1, Serine/threonine-protein kinase ULK3 (Homo sapiens) (UniProt Q6PHR2).
T1 sequence (whole entry): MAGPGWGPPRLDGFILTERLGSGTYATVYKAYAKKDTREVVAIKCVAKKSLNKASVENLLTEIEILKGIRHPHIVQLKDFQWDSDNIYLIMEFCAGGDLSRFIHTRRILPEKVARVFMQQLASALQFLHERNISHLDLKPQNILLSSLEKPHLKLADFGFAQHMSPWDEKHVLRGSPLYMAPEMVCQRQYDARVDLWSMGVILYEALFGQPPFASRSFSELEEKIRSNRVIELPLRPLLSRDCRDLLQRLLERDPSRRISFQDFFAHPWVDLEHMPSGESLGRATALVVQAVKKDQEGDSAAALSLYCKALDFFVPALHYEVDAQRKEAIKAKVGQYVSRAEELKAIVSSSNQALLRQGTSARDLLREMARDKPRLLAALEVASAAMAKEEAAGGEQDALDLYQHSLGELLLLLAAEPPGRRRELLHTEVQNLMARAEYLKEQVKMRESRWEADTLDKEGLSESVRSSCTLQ
Conditions: at 1 µM.
As for `c1ccc(-c2n[nH]cc2-c2ccnc3ccccc23)nc1`, the residual activity (in general, the signal under treatment as a percentage of the control signal) was 100%.

For `Cn1nc2c3c(cccc31)C(=O)c1ccccc1-2`, the residual activity was determined as 89%.

With `COc1ccc(CNc2nc(N(CCO)CCO)nc3c2ncn3C(C)C)cc1`, the residual activity amounted to 81%.

In the case of `CO[C@@H]1[C@H](N(C)C(=O)c2ccccc2)C[C@H]2O[C@]1(C)n1c3ccccc3c3c4c(c5c6ccccc6n2c5c31)C(=O)NC4`, the residual activity was found to be 17%.

As for `C[C@@H](N)[C@H]1CC[C@H](C(=O)Nc2ccncc2)CC1`, the residual activity was 95%.

Turning to `Cc1cccc(-c2[nH]c(C(C)(C)C)nc2-c2ccc3c(c2)OCO3)n1`, the residual activity was 104%.

As for `Cc1cc(Nc2nc(-c3ccccc3)nc3ccccc23)n[nH]1`, the residual activity was determined as 29%.

Take `O=C1Nc2ccc(Br)cc2/C1=C\c1cc2c([nH]1)CCCC2`: the residual activity turned out to be 52%.

Consider `Cc1cc2ncc(-c3ccccc3)nc2cc1C`, for which the residual activity came out at 107%.

In the case of `CCN(CC)C(=O)c1ccc(Nc2nc(OCC3CCCCC3)c3nc[nH]c3n2)cc1`, the residual activity turned out to be 36%.

Take `O=C1c2ccccc2-[n+]2ccc3c([nH]c4ccccc43)c21`: the residual activity was found to be 92%.

As to `Cc1ccc(S(=O)(=O)/C=C/C#N)cc1`, the residual activity stood at 97%.

Take `c1ccc2c(-c3ccncc3)c[nH]c2c1`: the residual activity is 104%.

As to `Cc1cncc2cccc(S(=O)(=O)N3CCCN(C(=O)CN)C[C@H]3C)c12`, the residual activity amounted to 97%.

Regarding `N#CCCc1ccc2c(c1)-c1[nH]c3ccc([N+](=O)[O-])cc3c1CC(=O)N2`, the residual activity is 33%.

For the molecule `CO[C@H]1C[C@@H]2CC[C@@H](C)[C@@](O)(O2)C(=O)C(=O)N2CCCC[C@H]2C(=O)O[C@H]([C@H](C)C[C@@H]2CC[C@@H](O)[C@H](OC)C2)CC(=O)[C@H](C)/C=C(\C)[C@@H](O)[C@@H](OC)C(=O)[C@H](C)C[C@H](C)/C=C/C=C/C=C/1C`, the residual activity is 100%.
